High-throughput results as filed in PubChem.
esBAF inh – inhibitors of esBAF chromatin remodeling in mouse ES cells. 2% of 350,000 active. Bmi1-luciferase knock-in reporter, 24 h; 100% = twice the neutral-well signal. reporter increase, % at 12.5 µM; in the data active means activation above about 40%; inconclusive means no clear call, values can overlap the other calls;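 further: 0% = median of the plate's neutral control wells and 100% = double that signal; a rise in the Bmi1 reporter signal indicates esBAF inhibition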
SMARCA2 act – SMARCA2 function activation, primary screen | activation, % at 9.1 µM | MG213 cells, MMTV-luciferase reporter, dexamethasone, overnight | 1% of 370,000 active; in the data active means activation above about 7.8%;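 further: 0% = vehicle wells and 100% = reference activator wells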
Wnt bcat act – activates Wnt/beta-catenin signaling in a reporter cell assay; activator, plate reader; activation, % at 9.35 µM; 1.2% of 300,000 active; in the data active means activation above about 30%, passing the limit was not always enough; inconclusive means no clear call, values can overlap the other calls;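 further: 0% = neutral control wells and 100% = positive control wells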
HSF1 inhib – HSF1 inhibition | NIH3T3-HGL HSE-luciferase, MG132-induced, luminescence 8 h; active compounds read low | activity change, negative = inhibition, % at 7.5 µM (by protocol) | 0.77% of 300,000 active;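 active means more than half of replicate wells show activity change below -50%, luminescence cut by over half; inconclusive means some wells, but at most half, below -50%; inactive means no replicate well below -50%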;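 further: luciferase reports HSF-1 transcriptional activity via heat shock element; 0% = median of DMSO wells and -100% = zero luminescence signal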
MITF act – activators of MITF-driven TRPM1 promoter activity in SK-MEL-5 cells. 0.75% of 300,000 active. activation, % at 12.5 µM. SK-MEL-5 TRPM1-promoter luciferase, 24 h; % of positive control, neutral wells = 0. AID 588334;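 active means mean activation of at least 80% with every replicate also reaching 80%; inconclusive means mean reaches 80% but some replicate falls short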;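 further: 0% = neutral control wells and 100% = parthenolide positive control wells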
HSF1 activator – increases HSF-1 driven luciferase reporter signal. 1.7% of 300,000 active. NIH3T3-HGL HSF-1 luciferase reporter, MG132, 8 h; 100% = twice DMSO control signal. activation, % at 9 µM. AID 504408;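 active means mean replicate activation of at least 50% with a set share of replicates each reaching 50%; inconclusive means only one of those two conditions met; inactive means mean below 50% and too few replicates reaching it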;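 further: 0% = median of the neutral control wells and 100% = twice that signal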
* marks the source's active call; other numbers are inactive results; u = inconclusive; x = not tested or not shown. This is a sample that favours compounds with a hit; in the whole collection about 4.3% have one here.

SMILES	esBAF inh	SMARCA2 act	Wnt bcat act	HSF1 inhib	MITF act	HSF1 activator
C[C@@H]1CN([C@@H](C)CO)C(=O)c2cc(C3=CCCC3)cnc2O[C@@H]1CN(C)C(=O)C1CCC1	-3	x	x	x	x	x
COc1ccc(CNC(=O)C[C@@H]2C[C@H]3c4cc(NC(=O)NC5CCCC5)ccc4O[C@H]3[C@@H](CO)O2)cc1	2	x	x	x	x	x
COc1ccc(-c2cnc3c(c2)C(=O)N([C@@H](C)CO)C[C@@H](C)[C@H](CN(C)C(=O)Cc2ccccn2)O3)cc1	4	x	x	x	x	x
CN(C)C(=O)c1cc2c(c(-c3cccc(-c4ccc(F)cc4)c3)n1)[C@H](CCO)N([S@@](=O)C(C)(C)C)C2	-6	x	x	x	x	x
COc1cccc(CNc2ccc(S(N)(=O)=O)cc2)c1OC	2	-3	x	-57*	7	-67
O=C(CSc1ccc(-c2ccco2)nn1)NCCc1ccccc1	x	-3	0	0	1	-5
CC1CCN(C(=O)c2ccc(-c3ccccc3Cl)o2)CC1	u	4	44*	38	110*	56*
O=C(c1cc2ccccc2oc1=O)N1CCN(c2ncccn2)CC1	70*	x	x	9	x	13
Cc1ccc(Nc2nc3ccccc3s2)cc1	x	6	20	28	28	60*
O=C(C[C@H]1C=C[C@H](NC(=O)C2CCC2)[C@@H](CO)O1)NCC1CC1	-4	x	x	x	x	x
O=C(Nc1cccc2cccnc12)c1ccc(Cl)cc1	45*	-1	5	21	x	10
CCS(=O)(=O)Nc1ccc2c(c1)C(=O)N(C)[C@@H]1CC[C@@H](CC(=O)NCCOC)O[C@H]1CO2	-1	x	x	x	x	x
C[C@@H]1CN([C@@H](C)CO)S(=O)(=O)c2ccc(C3=CCCC3)cc2O[C@@H]1CN(C)CC1CCOCC1	-2	x	x	x	x	x
CCOc1ccc(NC(=O)Cc2ccccc2)cc1	66*	5	35*	8	83*	24
c1ccc(Nc2ncnc3sccc23)cc1	12	0	2	0	10	-6
COc1ccc(C(=O)NCCC2=CCCCC2)cc1OC	50*	7	x	3	x	45
COC(=O)c1ccc(C(=O)N=c2sccn2C)cc1	60*	7	-2	15	83*	26
COc1ccc2c(c1)C1=NN(/C(C)=C/C(C)=O)C(c3ccc(F)cc3)C1CC2 (stereo not given)	x	0	x	23	9	53*
COc1ccc(N2CCN(CC(O)COCCOc3ccc(Br)cc3)CC2)cc1 (stereo not given)	x	-2	-1	-66*	12	-74
CCC(=O)N(C)C[C@H]1Oc2cc(-c3ccccc3)ccc2S(=O)(=O)N([C@H](C)CO)C[C@H]1C	-7	x	x	x	x	x
CCc1cc2c(=O)c(-c3ccc4c(c3)OCCO4)coc2cc1OC(=O)c1ccco1	-6	7	67*	28	x	30
CCCNC(=O)C[C@@H]1CC[C@H]2[C@@H](COc3ccc(NC(=O)NC(C)C)cc3C(=O)N2C)O1	0	x	x	x	x	x
CC1CCc2c(sc(NC(=O)/C=C/c3cccs3)c2C(=O)O)C1 (stereo not given)	53*	0	1	-5	7	-24
COc1ccc(NC(=O)Nc2ccc3c(c2)C(=O)N([C@@H](C)CO)C[C@@H](C)[C@@H](CN(C)C(=O)NC(C)C)O3)cc1	-4	x	x	x	x	x
C[C@H](CO)N1C[C@H](C)[C@H](CN(C)C(=O)CN(C)C)Oc2cc(C#CC(C)(C)O)ccc2S1(=O)=O	-6	x	x	x	x	x
SMILES	esBAF inh	SMARCA2 act	Wnt bcat act	HSF1 inhib	MITF act	HSF1 activator
COc1ccc(NC(=O)c2cc(-c3cc(Cl)ccc3OC)n[nH]2)c(OC)c1	4	-8	0	x	x	x
C[C@H](CO)N1C[C@H](C)[C@H](CN(C)Cc2ccc(C(=O)O)cc2)Oc2c(NS(=O)(=O)c3cn(C)cn3)cccc2C1=O	4	x	x	x	x	x
CO[C@H]1CN(C)C(=O)c2cccc(C#N)c2OC[C@@H]2O[C@H](CC[C@H]2OC)CCN(C)C(=O)[C@H]1C	0	x	x	x	x	x
CCOc1ncccc1C(=O)N1CCN(c2ccc(C(F)(F)F)cn2)CC1	x	-5	-2	2	-8	-13
CC(=O)Nc1ccc(NC2=CC(=O)c3ccccc3C2=O)cc1	7	6	13	32	-35	77*
COc1ccc(S(=O)(=O)Nc2ccc3c(c2)C(=O)N([C@@H](C)CO)C[C@@H](C)[C@H](CN(C)Cc2ccc4c(c2)OCO4)OCCCC[C@@H](C)O3)cc1	-5	x	x	x	x	x
Oc1ccccc1-c1cc(-c2ccc3c(c2)OCCO3)n[nH]1	-11	0	x	13	5	37
C[C@H]1CN([C@@H](C)CO)C(=O)c2cccc(NS(=O)(=O)c3cccs3)c2O[C@H]1CN(C)Cc1ccc(Cl)c(Cl)c1	3	x	x	x	x	x
Fc1ccccc1-c1nc(-c2ccccc2)no1	-4	5	46*	26	-3	u
CCCC(=O)Nc1nc2ccc3nc(C)sc3c2s1	41*	3	x	7	36	5
O=C(/C=C/c1ccc(F)cc1)NC(=S)Nc1ccccc1O	25	1	5	18	51	26
Cc1noc(C)c1NC(=O)Nc1ccc2c(c1)C(=O)N([C@@H](C)CO)C[C@H](C)[C@H](CN(C)C(=O)NC(C)C)O2	6	x	x	x	x	x
C[C@H]1CN([C@@H](C)CO)S(=O)(=O)c2ccc(-c3cncnc3)cc2O[C@@H]1CN(C)C(=O)Cc1ccccc1	11	x	x	x	x	x
CC1CCC/C(=C\Nc2ccc(O)cc2)C1=O (stereo not given)	33	-3	x	3	x	8
O=C(NCC1CC1)[C@@H]1[C@@H](CO)[C@@H]2Cn3c(ccc(-c4ccccc4F)c3=O)[C@H]1N2Cc1cncnc1	1	x	x	x	x	x
Cc1ccc(S(=O)(=O)N(C)C)cc1NC(=S)NC(C)CCCC(C)C (stereo not given)	x	-3	x	18	10	57*
FC(F)(F)c1cnc(-c2cnc(-c3cccnc3)nc2)c(Cl)c1	x	1	u	16	106*	34
c1ccc2c(-c3nc(-c4ccncc4)no3)cccc2c1	46*	3	x	36	51	78*
O=[N+]([O-])c1cccc(-c2ccc(SCc3ccccn3)nn2)c1	42*	2	-1	24	75	34
CCC(CO)NCC#Cc1ccccc1 (stereo not given)	x	0	u	32	-2	62*
O=C(N/N=C/C=C/c1ccco1)c1ccccc1Cl	x	6	-1	42	7	69*
CN(C)c1ccc(C(=O)Nc2cccc(S(=O)(=O)NC3=NCCCCC3)c2)cc1	62*	3	-3	x	9	x
COc1ccc(/C=N/NC(=O)c2ccc3c(c2)OCCO3)cc1[N+](=O)[O-]	x	-1	x	-80*	11	-76
